# Only a selection was taken, and the strongest signals are over-represented in it overall.
# B1: Gal 8 (Homo sapiens) (protein)
# chain: MLSLNNLQNIIYNPVIPYVGTIPDQLDPGTLIVICGHVPSDADRFQVDLQNGSSVKPRADVAFHFNPRFKRAGCIVCNTLINEKWGREEITYDTPFKREKSFEIVIMVLKDKFQVAVNGKHTLLYGHRIGPEKIDTLGIYGKVNIHSIGFSFSSDLQSTQASSLELTEISRENVPKSGTPQLQTVSPSWDLQGHGSETFCSVLWTRVFLEIAFCRPIGLTVASFQSLPFAARLNTPMGPGRTVVVKGEVNANAKSFNVDLLAGKSKDIALHLNPRLNIKAFVRNSFLQESWGEEERNITSFPFSPGMYFEMIIYCDVREFKVAVNGVHSLEYKHRFKELSSIDTLEINGDIHLLEVRSW
# Experiments:
# Assay in all cases: glycan array binding signal (z-score within array); higher = stronger binding
# Conditions in all cases: glycan notation: IUPAC condensed, linker removed
# [1] = biological target: Fuc(a1-2)Gal(b1-3)GalNAc(a1-3)[Fuc(a1-2)]Gal(b1-4)Glc
# How it was run: (§1)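 The Consortium for Functional Glycomics database supplied 3228 glycan arrays, of which those lacking an available protein sequence were dropped. The binding signal, a within-array Z-score, was averaged across arrays of the same protein sequence and across linkers. Negative scores can be read as non-binding.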
# [2] = biological target: Fuc(a1-2)Gal(b1-3)GlcNAc(b1-3)[Gal(b1-4)GlcNAc(b1-6)]Gal(b1-4)Glc
# How it was run: as §1
# [3] = biological target: Fuc(a1-2)[Gal(a1-3)]Gal(b1-4)Glc
# How it was run: as §1
# [4] = biological target: Fuc(a1-2)[Gal(a1-3)]Gal(b1-4)GlcNAc(b1-2)Man(a1-3)[Fuc(a1-2)[Gal(a1-3)]Gal(b1-4)GlcNAc(b1-2)Man(a1-6)]Man(b1-4)GlcNAc(b1-4)GlcNAc
# How it was run: as §1
# [5] = biological target: Fuc(a1-2)[GalNAc(a1-3)]Gal(b1-4)GlcNAc(b1-2)Man(a1-3)[Fuc(a1-2)[GalNAc(a1-3)]Gal(b1-4)GlcNAc(b1-2)Man(a1-6)]Man(b1-4)GlcNAc(b1-4)GlcNAc
# How it was run: as §1
# [6] = biological target: Fuc(a1-2)[GalNAc(a1-4)]Gal(b1-4)GlcNAc
# How it was run: as §1
# [7] = biological target: Fuc(a1-3)[Gal(b1-4)]GlcNAc(b1-4)Gal(b1-4)[Fuc(a1-3)]GlcNAc(b1-4)Gal(b1-4)[Fuc(a1-3)]GlcNAc
# How it was run: as §1
# Gal(a1-3)GalNAc = biological target: Gal(a1-3)GalNAc
# How it was run: as §1
# [8] = biological target: Gal(b1-3)[Fuc(a1-4)]GlcNAc(b1-3)Gal(b1-4)[Fuc(a1-3)]GlcNAc
# How it was run: as §1
# [9] = biological target: Gal(b1-3)[Fuc(a1-4)]GlcNAc(b1-6)GalNAc
# How it was run: as §1
# [10] = biological target: Gal(b1-3)[Neu5Ac(b2-6)]GalNAc
# How it was run: as §1
# [11] = biological target: Gal(b1-4)GlcNAc(b1-3)Gal(b1-4)GlcNAc(b1-2)Man(a1-3)[Gal(b1-4)GlcNAc(b1-3)Gal(b1-4)GlcNAc(b1-2)Man(a1-6)]Man(b1-4)GlcNAc(b1-4)[Fuc(a1-6)]GlcNAc
# How it was run: as §1
# [12] = biological target: Gal(b1-4)GlcNAc(b1-3)Gal(b1-4)GlcNAc(b1-2)[Gal(b1-4)GlcNAc(b1-3)Gal(b1-4)GlcNAc(b1-6)]Man(a1-6)[Gal(b1-4)GlcNAc(b1-3)Gal(b1-4)GlcNAc(b1-2)Man(a1-3)]Man(b1-4)GlcNAc(b1-4)[Fuc(a1-6)]GlcNAc
# How it was run: as §1
# [13] = biological target: Gal(b1-4)GlcNAc(b1-3)Gal(b1-4)GlcNAc(b1-3)Gal(b1-4)GlcNAc(b1-2)[Gal(b1-4)GlcNAc(b1-3)Gal(b1-4)GlcNAc(b1-3)Gal(b1-4)GlcNAc(b1-6)]Man(a1-6)[Gal(b1-4)GlcNAc(b1-3)Gal(b1-4)GlcNAc(b1-3)Gal(b1-4)GlcNAc(b1-2)Man(a1-3)]Man(b1-4)GlcNAc(b1-4)[Fuc(a1-6)]GlcNAc
# How it was run: as §1
# [14] = biological target: Gal(b1-4)GlcNAc(b1-3)Gal(b1-4)GlcNAc(b1-3)Gal(b1-4)GlcNAc(b1-3)Gal(b1-4)GlcNAc(b1-2)Man(a1-3)[Gal(b1-4)GlcNAc(b1-3)Gal(b1-4)GlcNAc(b1-3)Gal(b1-4)GlcNAc(b1-3)Gal(b1-4)GlcNAc(b1-2)Man(a1-6)]Man(b1-4)GlcNAc(b1-4)[Fuc(a1-6)]GlcNAc
# How it was run: as §1
# [15] = biological target: Gal(b1-4)GlcNAc(b1-3)Gal(b1-4)GlcNAc(b1-3)Gal(b1-4)GlcNAc(b1-3)Gal(b1-4)GlcNAc(b1-2)[Gal(b1-4)GlcNAc(b1-3)Gal(b1-4)GlcNAc(b1-3)Gal(b1-4)GlcNAc(b1-3)Gal(b1-4)GlcNAc(b1-6)]Man(a1-6)[Gal(b1-4)GlcNAc(b1-3)Gal(b1-4)GlcNAc(b1-3)Gal(b1-4)GlcNAc(b1-3)Gal(b1-4)GlcNAc(b1-2)Man(a1-3)]Man(b1-4)GlcNAc(b1-4)[Fuc(a1-6)]GlcNAc
# How it was run: as §1
# [16] = biological target: Gal(b1-4)GlcNAc(b1-3)Gal(b1-4)GlcNAc(b1-3)Gal(b1-4)GlcNAc(b1-3)Gal(b1-4)GlcNAc(b1-3)Gal(b1-4)GlcNAc(b1-2)[Gal(b1-4)GlcNAc(b1-3)Gal(b1-4)GlcNAc(b1-3)Gal(b1-4)GlcNAc(b1-3)Gal(b1-4)GlcNAc(b1-3)Gal(b1-4)GlcNAc(b1-6)]Man(a1-6)[Gal(b1-4)GlcNAc(b1-3)Gal(b1-4)GlcNAc(b1-3)Gal(b1-4)GlcNAc(b1-3)Gal(b1-4)GlcNAc(b1-3)Gal(b1-4)GlcNAc(b1-2)Man(a1-3)]Man(b1-4)GlcNAc(b1-4)[Fuc(a1-6)]GlcNAc
# How it was run: as §1
# [17] = biological target: Gal(b1-4)GlcNAc(b1-3)Gal(b1-4)GlcNAc(b1-3)Gal(b1-4)GlcNAc(b1-3)Gal(b1-4)GlcNAc(b1-3)Gal(b1-4)GlcNAc(b1-3)Gal(b1-4)GlcNAc(b1-2)Man(a1-3)[Gal(b1-4)GlcNAc(b1-3)Gal(b1-4)GlcNAc(b1-3)Gal(b1-4)GlcNAc(b1-3)Gal(b1-4)GlcNAc(b1-3)Gal(b1-4)GlcNAc(b1-3)Gal(b1-4)GlcNAc(b1-2)Man(a1-6)]Man(b1-4)GlcNAc(b1-4)GlcNAc
# How it was run: as §1
# [18] = biological target: Gal(b1-4)GlcNAc(b1-6)[Gal(b1-3)]GalNAc
# How it was run: as §1
# [19] = biological target: GalNAc(a1-3)GalNAc(b1-3)Gal(a1-4)Gal(b1-4)Glc
# How it was run: as §1
binder,measurement,setting,value
B1,glycan array binding signal (z-score),[1],0.572
same,glycan array binding signal (z-score),[2],0.003
same,glycan array binding signal (z-score),[3],4.4
same,glycan array binding signal (z-score),[4],4.31
same,glycan array binding signal (z-score),[5],5.81
same,glycan array binding signal (z-score),[6],-0.357
same,glycan array binding signal (z-score),[7],-0.35
same,glycan array binding signal (z-score),Gal(a1-3)GalNAc,-0.387
same,glycan array binding signal (z-score),[8],-0.39
same,glycan array binding signal (z-score),[9],-0.355
same,glycan array binding signal (z-score),[10],-0.387
same,glycan array binding signal (z-score),[11],3.06
same,glycan array binding signal (z-score),[12],6.42
same,glycan array binding signal (z-score),[13],6.12
same,glycan array binding signal (z-score),[14],3.61
same,glycan array binding signal (z-score),[15],5.79
same,glycan array binding signal (z-score),[16],5.3
same,glycan array binding signal (z-score),[17],5.33
same,glycan array binding signal (z-score),[18],-0.305
same,glycan array binding signal (z-score),[19],0.169
